From PubChem BioAssay (NCATS)
Values joined by “and” are separate entries in the source; they are usually repeats but may differ in a detail not shown here. Identical values can stand only once. Results filed as inconclusive are left out. Where a call stands in place of a potency, no number is given. Some structures have more than one record in an assay (separate samples or runs), and their calls can disagree. Active and inactive are the calls of the source. Unless noted, calls follow the shape of the dose curve; as a rule, active = well fitted curve in the direction sought with a large enough effect; inconclusive = small, poorly fitted or top-dose-only effect, or another doubt; inactive = no such curve, though single readings can be large; an effect the other way counts as inactive or inconclusive.

Assays:
[1] = target: Guanine nucleotide-binding protein G(i) subunit alpha-1 (Homo sapiens) (UniProt P63096); test: qHTS Assay for Inhibitors of RGS12 GoLoco Motif Activity (Green Fluorophore) (AID 879);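 also: negative values mean loss of peptide binding seen as reduced polarization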
Guanine nucleotide-binding protein G(i) subunit alpha-1 (Homo sapiens), sequence (P63096 whole entry, looked up): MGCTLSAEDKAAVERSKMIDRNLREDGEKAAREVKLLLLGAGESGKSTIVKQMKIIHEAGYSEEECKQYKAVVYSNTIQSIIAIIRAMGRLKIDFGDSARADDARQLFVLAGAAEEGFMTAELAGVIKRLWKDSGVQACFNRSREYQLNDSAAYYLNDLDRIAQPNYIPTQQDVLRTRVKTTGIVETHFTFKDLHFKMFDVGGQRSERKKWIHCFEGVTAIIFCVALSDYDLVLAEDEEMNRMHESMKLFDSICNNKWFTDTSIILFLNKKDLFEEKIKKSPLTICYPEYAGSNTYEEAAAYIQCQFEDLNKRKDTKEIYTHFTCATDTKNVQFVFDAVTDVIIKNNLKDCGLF
Procedure, shortened: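 A drop in FITC polarization marked displacement of the FITC-tagged RGS12 GoLoco peptide (10 nM) from Gαi1 (50 nM). Compounds were incubated 10 min at room temperature in Tris pH 7.5 buffer containing 150 mM NaCl, 0.1 mM GDP and 0.05% NP40; unlabeled peptide titration served as control.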

[2] = qHTS Assay for Identification of Small Molecule Agonists for Thrombopoietin (TPO) Signaling Pathway (AID 917)
Procedure, shortened: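 First, Ba/F3 cells with human TPO receptor were held overnight without IL-3. Next, compounds and TPO (26 pM final) were added. After 24 hrs at 37 C, luciferase detection reagent was added and luminescence measured following 10 min at room temperature.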

[3] = Confirmation and Secondary Assay for Modulators of Hemoglobin Beta Chain Splicing at IVS2 654 locus (AID 910);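 also: per-well total GFP intensity by laser scanning cytometry after 2-day treatment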
Procedure, shortened: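 HeLa cells stably carrying EGFP interrupted by mutant beta-globin IVS2-654 intron (CMV-driven) were treated with compound for 2 days at 37C; corrected splicing was scored as total peak GFP intensity per well (488 nm excitation, 500-520 nm emission).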

[4] = target: Cytochrome P450 3A4 (Homo sapiens) (UniProt P08684); test: qHTS Assay for Inhibitors and Substrates of Cytochrome P450 3A4 (AID 884); also: nearly all actives have a fitted effect of over 50% in size; also: potency is read from the fitted curve at half-maximal effect
Cytochrome P450 3A4 (Homo sapiens), sequence (P08684 whole entry, looked up): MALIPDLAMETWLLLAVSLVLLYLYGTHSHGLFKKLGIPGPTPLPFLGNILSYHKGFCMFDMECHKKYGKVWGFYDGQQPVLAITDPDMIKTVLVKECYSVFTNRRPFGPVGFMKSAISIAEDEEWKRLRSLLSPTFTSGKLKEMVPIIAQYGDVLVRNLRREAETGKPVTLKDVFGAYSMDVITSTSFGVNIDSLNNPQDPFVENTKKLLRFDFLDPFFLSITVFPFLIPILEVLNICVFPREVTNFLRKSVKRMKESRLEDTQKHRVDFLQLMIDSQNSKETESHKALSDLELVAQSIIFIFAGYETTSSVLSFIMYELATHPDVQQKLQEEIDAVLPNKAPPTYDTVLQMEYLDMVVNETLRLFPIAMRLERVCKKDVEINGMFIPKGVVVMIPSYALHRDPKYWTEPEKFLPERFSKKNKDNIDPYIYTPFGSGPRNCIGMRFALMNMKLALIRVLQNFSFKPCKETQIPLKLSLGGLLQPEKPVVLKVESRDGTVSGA
Procedure, shortened: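 Luminescent readout of luciferin produced by CYP3A4 (20 nM) dealkylation of Luciferin-PPXE, 25 uM (its KM). NADPH-driven reaction ran 60 min at RT after 10 min compound preincubation; data scaled to 57 uM ketoconazole as 100% inhibition.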

[5] = target: Cytochrome P450 2C9 (Homo sapiens) (UniProt P11712); test: qHTS Assay for Inhibitors and Substrates of Cytochrome P450 2C9 (AID 883); also: nearly all actives have a fitted effect of over 60% in size; also: potency is read from the fitted curve at half-maximal effect
Cytochrome P450 2C9 (Homo sapiens), sequence (P11712 whole entry, looked up): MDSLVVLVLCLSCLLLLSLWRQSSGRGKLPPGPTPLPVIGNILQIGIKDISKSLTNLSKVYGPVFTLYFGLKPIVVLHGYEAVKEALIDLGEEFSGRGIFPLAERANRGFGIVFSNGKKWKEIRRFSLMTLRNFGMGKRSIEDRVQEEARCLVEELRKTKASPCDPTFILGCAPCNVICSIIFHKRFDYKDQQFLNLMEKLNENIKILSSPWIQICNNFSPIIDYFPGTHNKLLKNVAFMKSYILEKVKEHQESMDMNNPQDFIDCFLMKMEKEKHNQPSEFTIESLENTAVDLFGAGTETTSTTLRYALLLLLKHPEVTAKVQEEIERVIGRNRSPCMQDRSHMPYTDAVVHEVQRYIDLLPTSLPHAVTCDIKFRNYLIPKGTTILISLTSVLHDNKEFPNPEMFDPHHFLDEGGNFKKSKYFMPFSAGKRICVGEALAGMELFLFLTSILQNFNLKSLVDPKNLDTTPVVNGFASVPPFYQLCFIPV
Procedure, shortened: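 A luminogenic readout tracked human CYP2C9 (10nM) converting deoxyluciferin (100uM, at KM) in 25mM KPO4 during 60 min at 37C with regenerated NADPH. Values normalized to 57uM sulphaphenazole as complete inhibition.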

[6] = target: Cytochrome P450 3A4 (Homo sapiens) (UniProt P08684); test: qHTS Assay for Activators of Cytochrome P450 3A4 (AID 885); also: nearly all actives have a fitted effect of over 65% in size
Procedure, shortened: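 CYP3A4 activity: Luciferin-PPXE O-dealkylation, 25uM substrate, 200mM KPO4, RT throughout. Read-out is luciferase luminescence; higher values reflect activation.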

[7] = target: Cytochrome P450 2D6 (Homo sapiens) (UniProt P10635); test: qHTS Assay for Inhibitors and Substrates of Cytochrome P450 2D6 (AID 891); also: nearly all actives have a fitted effect of over 60% in size; also: potency is read from the fitted curve at half-maximal effect
Cytochrome P450 2D6 (Homo sapiens), sequence (P10635 whole entry, looked up): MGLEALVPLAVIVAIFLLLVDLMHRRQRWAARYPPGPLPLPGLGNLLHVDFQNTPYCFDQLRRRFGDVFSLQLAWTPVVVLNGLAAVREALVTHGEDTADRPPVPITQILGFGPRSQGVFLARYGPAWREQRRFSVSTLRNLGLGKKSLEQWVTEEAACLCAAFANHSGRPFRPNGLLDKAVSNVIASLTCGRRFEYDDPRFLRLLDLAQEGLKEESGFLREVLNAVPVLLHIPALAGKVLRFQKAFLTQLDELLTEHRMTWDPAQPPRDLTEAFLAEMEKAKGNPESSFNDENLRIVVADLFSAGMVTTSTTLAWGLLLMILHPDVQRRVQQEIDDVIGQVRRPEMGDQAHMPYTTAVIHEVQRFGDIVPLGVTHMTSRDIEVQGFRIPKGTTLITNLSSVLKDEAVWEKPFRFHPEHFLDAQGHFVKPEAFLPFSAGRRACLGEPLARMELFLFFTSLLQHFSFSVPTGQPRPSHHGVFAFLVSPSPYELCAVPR
Procedure, shortened: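 Luminescent read-out of luciferin formed by 5 nM human CYP2D6 demethylating 30 uM Luciferin-ME EGE (Km level) over 60 min at room temperature after NADPH regeneration addition. Data normalized to full inhibition by 1.43 uM quinidine.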

[8] = target: Cytochrome P450 2C19 (Homo sapiens) (UniProt P33261); test: qHTS Assay for Inhibitors and Substrates of Cytochrome P450 2C19 (AID 899); also: nearly all actives have a fitted effect of over 60% in size; also: potency is read from the fitted curve at half-maximal effect
Cytochrome P450 2C19 (Homo sapiens), sequence (P33261 whole entry, looked up): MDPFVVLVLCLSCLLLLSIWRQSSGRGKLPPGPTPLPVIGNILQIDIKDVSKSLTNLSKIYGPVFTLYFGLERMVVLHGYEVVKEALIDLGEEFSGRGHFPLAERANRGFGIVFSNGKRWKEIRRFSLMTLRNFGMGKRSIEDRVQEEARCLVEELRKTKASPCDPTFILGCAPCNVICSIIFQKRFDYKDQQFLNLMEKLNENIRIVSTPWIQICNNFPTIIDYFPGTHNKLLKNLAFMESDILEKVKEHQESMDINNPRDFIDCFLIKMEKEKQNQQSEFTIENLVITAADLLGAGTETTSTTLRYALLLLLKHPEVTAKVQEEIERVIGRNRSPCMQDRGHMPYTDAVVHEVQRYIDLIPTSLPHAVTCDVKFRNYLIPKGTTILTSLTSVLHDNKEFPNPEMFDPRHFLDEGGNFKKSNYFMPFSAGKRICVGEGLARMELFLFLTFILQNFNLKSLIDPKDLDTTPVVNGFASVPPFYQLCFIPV
Procedure, shortened: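 NADPH-dependent conversion of Luciferin-H EGE (10uM, at KM) by 5nM enzyme in 50mM KPO4, 60 min at 37C following 10 min compound preincubation. Stopped with luciferin detection buffer; luminescence read after 20 min.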

[9] = qHTS Assay for Identification of Small Molecule Agonists for Hypoxia Response Element Signaling Pathway (AID 914; active = well fitted activation curve with a large enough effect in the signal ratio, with a control signal flat, not every such curve was filed as active; the % refers to the signal ratio); settings: ME-180 (cervical carcinoma) HRE-bla reporter, beta-lactamase ratio, CoCl2, 17 h; stronger effect = higher value
Procedure, shortened: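 Positive modulation of EC50 CoCl2-induced hypoxia response element signaling is measured in ME-180 cells with a beta-lactamase reporter. Compounds are titrated, incubation runs 17 hours, and %Activity derives from the blue/green ratio.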

[10] = qHTS Assay for Identification of Small Molecule Antagonists for NFkB Signaling Pathway (AID 895; active = well fitted inhibition curve with a large enough effect in the signal ratio, with a control signal flat, not every such curve was filed as active; the % refers to the signal ratio; also: potency is read from the fitted curve at half-maximal effect)
Procedure, shortened: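 NFkB-bla ME-180 cervical carcinoma cells with beta-lactamase reporter under NFkB response element; compounds added, then TNF alpha at 10 pM final (EC50), 5 h at 37 C. LiveBLAzer substrate 2 h, room temperature; emission 460/530 nm at 405 nm excitation.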

NC(N)=Nc1nc(CSCC/C(N)=N/S(N)(=O)=O)cs1
outcome [1]: inactive | Potency [2]: inactive

C[N+](C)(C)CC(=O)O
outcome [1]: inactive | Potency [2]: inactive

CCN(CC)CCNC(=O)c1ccc(N)cc1
outcome [1]: inactive | outcome [3]: inactive | Potency [2]: inactive

COc1cc(O)c2c(c1)C(=O)c1cc(C)cc(O)c1C2=O
Potency [4]: inactive | outcome [3]: inactive

COc1ccc(-c2coc3cc(O)ccc3c2=O)cc1
Potency [5]: inactive | Potency [4]: inactive | outcome [6]: inactive | outcome [3]: inactive

O=C(O)CCc1nc(-c2ccccc2)c(-c2ccccc2)o1
outcome [1]: inactive | outcome [3]: inactive | Potency [2]: inactive

Cc1cccc(C)c1OCC(C)N (stereo unspecified)
outcome [3]: inactive

CC(C)NCC(O)COc1cccc2[nH]ccc12 (stereo unspecified)
outcome [1]: inactive | outcome [3]: inactive | Potency [2]: inactive

COc1ccc(-c2coc3cc(O)cc(O)c3c2=O)cc1
Potency [5]: inactive | Potency [4]: 20 µM (active) | outcome [6]: inactive | Potency [7]: 31.6 µM (active) | Potency [8]: 7.94 µM (active) | outcome [3]: inactive

O=C1C[C@@H](c2ccc(O)cc2)Oc2cc(O)cc(O)c21
Potency [7]: inactive

COCCCCC(=NOCCN)c1ccc(C(F)(F)F)cc1
outcome [6]: inactive | Potency [7]: 3.98 µM (active) | Potency [8]: 0.0631 µM (active) | Potency [2]: inactive

CCCCCCCCCCCC1=C(O)C(=O)C=C(O)C1=O
Potency [5]: 25.1 µM (active) | Potency [4]: inactive | Potency [7]: inactive and 2 µM (active) | outcome [3]: inactive

O=c1cc(-c2ccccc2)oc2cc(O)c(O)c(O)c12
Potency [5]: 5.01 µM (active) | outcome [6]: inactive | Potency [7]: 31.6 µM (active) | Potency [8]: 5.01 µM (active) | outcome [3]: inactive

CS(=O)c1ccc(-c2nc(-c3ccc(F)cc3)c(-c3ccncc3)[nH]2)cc1 (stereo unspecified)
Potency [5]: 2 µM (active) | outcome [6]: inactive | Potency [8]: 0.0398 µM (active)

O=C1C(Cl)=C(NCCN2CCOCC2)C(=O)c2ncccc21
Potency [4]: 2.51 µM (active) | outcome [6]: inactive

c1cc(-c2sc(-c3ccncc3)c(-c3ccncc3)c2-c2ccncc2)ccn1
Potency [5]: 2 µM (active) | Potency [4]: 0.316 µM (active) | activity change, positive = activation [6]: -102% [at 11.4 µM] (inactive) | Potency [8]: 1.58 µM (active) | activation [9]: -25.7% (inactive)

O=C1NCC2(CCN(CCc3ccccc3)CC2)O1
outcome [1]: inactive | Potency [4]: inactive | outcome [3]: inactive | Potency [2]: inactive

Clc1ccc(Cn2c(CN3CCCC3)nc3ccccc32)cc1
outcome [1]: inactive | outcome [6]: inactive | Potency [7]: 1.26 µM (active) and 794 nM (active) | Potency [8]: 0.199 µM (active) | Potency [2]: inactive

Nc1ncnc2c1ncn2[C@@H]1O[C@H](CO)C[C@@H]1O
Potency [4]: inactive

COc1ccc(C2Sc3ccccc3N(CCN(C)C)C(=O)C2OC(C)=O)cc1 (stereo unspecified)
outcome [3]: inactive

c1ccc2c(Cc3c[nH]c4ccccc34)c[nH]c2c1
outcome [6]: inactive | outcome [3]: inactive

CCN1CCC[C@H]1CNC(=O)c1cc(S(N)(=O)=O)ccc1OC
outcome [1]: inactive | Potency [4]: inactive | Potency [8]: inactive | Potency [2]: inactive

C[C@]12CCC3c4ccc(O)cc4CCC3C1CCC2=O (stereo partly specified)
outcome [3]: inactive

O=c1cc(-c2ccccc2)oc2cc(O)cc(O)c12
Potency [4]: 7.94 µM (active) and inactive and 2.51 µM (active) | outcome [6]: inactive | Potency [8]: 0.794 µM (active) | outcome [3]: inactive

CC1(C)CCC2=C(O1)c1ccccc1C(=O)C2=O
outcome [1]: inactive | Potency [10]: 8.91 µM (active)

CC(C)(C)c1ccc(C(O)CCCN2CCC(C(O)(c3ccccc3)c3ccccc3)CC2)cc1 (stereo unspecified)
outcome [1]: inactive | activation [9]: 3.01% (inactive)
